Several values for one entry are separate records, joined by “and”; a condition that tells them apart may be missing. Identical values can stand only once. Hit rate of the full screen: of about 16,000 compounds, about 2,600 (16%) were called active. Inconclusive results (about 20%) are left out. The call rests on the fitted dose curve; in most records, active means well fitted curve in the direction sought with a large enough effect; inconclusive means small, poorly fitted or top-dose-only effect, or effect the other way; inactive means no such curve, though single readings can be large or run the other way. A selection follows.
target: Cytochrome P450 2D6 (Homo sapiens) (UniProt P10635); assay: Cytochrome panel assay with activity outcomes; details: recombinant CYP, pro-luciferin dealkylation, luminescence, p450-cyp2d6; series mostly up to 57.1 µM
Sequence (P10635 whole entry, looked up): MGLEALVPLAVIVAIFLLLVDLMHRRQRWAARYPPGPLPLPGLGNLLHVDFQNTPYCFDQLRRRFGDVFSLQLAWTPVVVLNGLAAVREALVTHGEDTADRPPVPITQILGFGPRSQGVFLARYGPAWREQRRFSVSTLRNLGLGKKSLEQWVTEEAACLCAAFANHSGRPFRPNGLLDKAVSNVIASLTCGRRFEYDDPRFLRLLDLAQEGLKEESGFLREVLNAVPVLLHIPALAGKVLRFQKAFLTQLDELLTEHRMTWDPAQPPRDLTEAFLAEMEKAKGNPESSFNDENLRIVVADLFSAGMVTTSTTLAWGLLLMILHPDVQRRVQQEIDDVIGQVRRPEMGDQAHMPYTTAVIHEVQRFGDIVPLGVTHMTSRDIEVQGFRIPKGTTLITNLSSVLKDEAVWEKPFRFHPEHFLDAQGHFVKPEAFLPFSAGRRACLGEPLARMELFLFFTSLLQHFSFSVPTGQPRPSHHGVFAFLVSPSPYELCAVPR
On the % scale 0 is the no-effect control and ±100 the full control effect.

AC50, inactive:
CCn1c(=O)cc(SCC(=O)N2CCN(C(=O)c3ccco3)CC2)c2ccccc21
COC(=O)c1c(-c2ccc3ccccc3c2)csc1NC(=O)Cc1ccc(OC)c(OC)c1
CCCC(=O)N1c2ccccc2C(N(C(C)=O)c2ccccc2)CC1C (stereo not given)
Cc1ccc(-n2nc3ccc(NC(=O)c4ccc5c(c4)OCO5)cc3n2)cc1
Cc1ccc(NC(=O)/C(=C\c2cccnc2)NC(=O)c2ccco2)cc1
O=C(NNC(=O)C1CCN(S(=O)(=O)c2ccc(Cl)cc2)CC1)c1ccc(Cl)cc1
Cc1cccc(NC2=NC(=S)N(c3ccc(C(=O)O)cc3)C23CCCCC3)c1
COc1ccc(NC(=O)N2CC[C@@]3(CCCN(C(=O)c4cccc(F)c4)C3)C2)cc1
Cc1ccc(CN2CC34C=CC(O3)C(C(=O)NCc3ccco3)C4C2=O)cc1 (stereo not given)
O=C(CSc1nc2ccccc2o1)N1c2ccccc2Sc2ccc(Cl)cc21
CCNc1ncc2nc(-c3ccc(F)cc3)c(=O)n(C)c2n1
CCCC(=O)NNC(=O)Nc1ccccc1
Cc1ccnc2nc(C(=O)OCC(=O)Nc3ccc4c(c3)OC(F)(F)O4)nn12
O=c1c(-c2nc3ccccc3s2)cccn1Cc1ccc(Cl)cc1
O=C(NN=C1C2CC3CC(C2)CC1C3)c1ccncc1
O=C(Nc1cccc(F)c1)N1CC2(CCN(C(=O)c3cc(C(F)(F)F)cc(C(F)(F)F)c3)CC2)C1
CC(=O)OCC(=O)[C@@]1(O)CC[C@@H]2[C@H]3CCC4=CC(=O)CC[C@]4(C)[C@]3(F)[C@@H](O)C[C@@]21C
COc1cccc(Nc2ncc3ncc(=O)n(C)c3n2)c1
Cc1ccc(-n2cnc(=O)c3cccnc32)cc1
CN(C)c1ncc2nc(-c3cc(F)cc(F)c3)c(=O)n(Cc3ccc(F)cc3)c2n1
Cc1ccc(C(CC(=O)c2ccco2)SCCO)cc1 (stereo not given)
Cc1ccc(OCC(=O)NNC(=O)CCC(=O)Nc2ccc(C)cc2C)cc1
COc1cccc(-c2nc(CS(=O)(=O)CC(=O)NCCCOC(C)C)c(C)o2)c1
Cc1ccc(C(=O)O/N=C/c2c(Cl)n(C)c3ccccc23)cc1
O=C(NCCc1ccccn1)c1cc(C(=O)C2CCCCC2)c[nH]1
Cc1ccc(OCC(=O)Nc2ccccc2N2CCOCC2)c(C)c1
CC(=O)NC1(c2cccc(F)c2)CCN(CC(=O)NC(C)C)CC1
NC(=S)NCCC[C@@H](N)C(=O)O
CC(C)OC(=O)/C(=C\c1ccc2c(c1)c1ccccc1n2C)NC(=O)c1ccccc1
COCC(=O)N1CCC2(CCCN(C(=O)Nc3cccc(C#N)c3)C2)CC1
CC(C)COCC1CC2(CC(C)(c3csc(N)n3)OC2=O)C(=O)O1 (stereo not given)
CCCn1c(=O)c2[nH]c(-c3ccccc3)nc2n(CCC)c1=O
COc1ccc(NC(=O)c2ncn[nH]2)cc1
CC(C)OC(=O)c1cccc(C(=O)Oc2ccc(Br)cc2)n1
CCOC(=O)N1CCN(C(=O)c2cc(-c3ccc(F)cc3)[nH]c2C)CC1
CC(C)CN(CC(C)C)S(=O)(=O)N1CCC(C(=O)NCc2ccc(F)cc2)CC1
COc1cccc(/C=N/Nc2nc(N3CCCC3)nc(N3CCCC3)n2)c1O
CCCn1c(=O)c2c(ncn2C)n(CCC)c1=O
C/C(=N\NC(=O)c1cccc(Br)c1)c1ccc(Br)cc1
CCOc1ccc(C(=O)Nc2ccc(NC(=O)c3ccco3)c(Cl)c2)cc1Br
Cc1sc2ccccc2[n+]1CCC(C)S(=O)(=O)[O-] (stereo not given)
Cc1ccc(-c2c(C)sc(NC(=O)C3C4CCC(O4)C3C(=O)O)c2C(=O)OC(C)C)cc1 (stereo not given)
COC(=O)c1c(NC(=O)c2ccco2)sc2c1CCC2
Cn1c(=O)c2c(n(Cc3ccccc3)c1=O)NC(=O)C2CC(=O)NCc1cccc(Cl)c1 (stereo not given)
CC(NC(=O)CSc1nc(=O)cc(N)n1CCc1ccccc1)c1ccccc1 (stereo not given)
CN(C)c1ncc2nc(-c3cc(F)cc(F)c3)c(=O)n(Cc3cccs3)c2n1
CNc1cc(-c2ccccc2C(F)(F)F)ncn1
C[n+]1cc(-c2ccccc2)n2c1CCCCC2
CN(C)C(=O)c1ccc(-c2nccc(Nc3ccc(F)cc3)n2)cc1
O=S(=O)(c1ccccc1)N1CCN(c2cc(-c3ccccc3)nc3ncnn23)CC1
CCCc1nn2c(=O)c(C(c3ccc(C)cc3)c3c(O)nc4sc(CCC)nn4c3=O)c(O)nc2s1
Nc1nc(Cl)nc2c1ncn2[C@@H]1O[C@@H](COP(=O)(O)OP(=O)(O)OP(=O)(O)O)[C@@H](O)[C@H]1O
COC(=O)Cn1cnc(=O)c(C#N)c1/C=C/N(C)C
Cc1cc(C)cc(N2C(=O)CC(Sc3nnnn3-c3ccccc3)C2=O)c1 (stereo not given)
CCOc1ccc(C(=O)Cc2cc(OC)c(OC)cc2[N+](=O)[O-])cc1
COc1c(O[C@H]2O[C@@H](CO)[C@@H](O)[C@@H](O)[C@@H]2O)cc2c(c1OC)-c1ccc(SC)c(=O)cc1[C@H](NC(C)=O)CC2
Cn1c(=O)[nH]c2ncn(C)c2c1=O
CN1CCN(c2ncc3nc(-c4ccccc4)c(=O)n(Cc4cccs4)c3n2)CC1
COC(=O)N1CCC2(CC1)CN(C(=O)Nc1ccc(OC)cc1)C2
CN[C@@H]1[C@H](O[C@@H]2O[C@H](CO)[C@@H](N)[C@H](O)[C@@H]2O)O[C@H]2C[C@@H](N)[C@@H](O[C@H]3[C@@H](O)[C@H](O)[C@H](N)C[C@@H]3N)O[C@H]2[C@H]1O
CCOC(=O)c1cc2c(=O)n3ccccc3nc2n(CCCOC)c1=NC(=O)C(C)(C)C
CCOc1ccc(OCCOc2ncnc3ccccc23)cc1
COc1ccccc1NC(=O)Nc1nnc(-c2ccco2)s1
COc1cc(C(=O)Nc2cc(C(F)(F)F)ccc2Cl)cc(OC)c1OC
Cc1c(C)c2c(c(C)c1O)CC[C@@](C)(C(=O)O)O2
Nc1ccccc1Oc1ncc(C(F)(F)F)cc1Cl
CN(C)c1oc(-c2ccccc2)nc1C#N
COc1ccc(-n2c(SC)nc(O)c(Cc3ccccc3)c2=O)cc1
CCn1c2ccccc2c2cc(NC(=O)C(C)Oc3ccc(OC)cc3)ccc21 (stereo not given)
Cc1ccc(CNC(=O)C2CCC(=O)N2C2CCCCC2)cc1 (stereo not given)
COC(=O)CCC(=O)NNC(=O)c1ccc(Br)cc1
Cc1nn(Cc2ccc(Cl)cc2)c(C)c1NC(=O)Cn1nc([N+](=O)[O-])c(Cl)c1C
CCCN(CCC)CCCNS(=O)(=O)c1cc(Br)cc2c1N(C(C)=O)CC2
O=C(c1ccco1)N1CCN(C(=O)c2nn3cccnc3c2Cl)CC1
Cc1ccc(C(=O)c2c[nH]c(C(=O)NCCCN3CCOCC3)c2)cc1

AC50, active:
O=C(COc1ccc([N+](=O)[O-])cc1)Nc1ccc(C(=O)NCc2cccnc2)cc1 3.16 µM
C[C@@H](COc1ccccc1)N(CCCl)Cc1ccccc1 0.158 µM
O=C(c1ccco1)N1CCC[C@@]2(CCN(Cc3ccccc3)C2)C1 2 µM
COc1ccc2[nH]cc(CCNc3nc(-c4ccc(N(C)C)cc4)nc4ccccc34)c2c1 7.94 µM
Cn1cccc1C(=O)N1CCC2(CCN(Cc3ccccc3)CC2)CC1 7.94 µM
CC(C)N(CCNC(=O)C1CCC(=O)N1Cc1ccc(F)cc1)Cc1ccccc1 (stereo not given) 1.26 µM
C=CCN1CCc2c(cc(O)c(O)c2Br)[C@H](c2ccccc2)C1 12.6 µM
Cc1ccc(S(=O)(=O)Oc2ccc(C3C4=C(CCCC4=O)OC4=C3C(=O)CCC4)cc2)cc1 7.94 µM
COC(=O)[C@@H]1CC[C@H](C)[C@@H](c2ccc(C)cc2)N1C(=O)c1ccc(/C=N\OC[C@@H](C)[C@H](OCc2ccccc2)C(C)C)cc1 3.98 µM
CNc1nc(-c2ccccc2CN(C)C)nc2ccccc12 3.98 µM
O=C(CC(c1ccccc1)c1ccccc1)Nc1ccc2c(c1)OCCO2 0.251 µM
COc1ccc(CNC(=O)c2csc(Cc3ccc(Cl)cc3)n2)cc1 14.1 µM
CCCOc1cccc(-c2cc(-c3n[nH]c(=S)n3CC)c3ccccc3n2)c1 6.31 µM
O=S(=O)(NCc1cc(-c2ccc(Cl)cc2)no1)c1ccc(Cl)cc1 0.631 µM
C1COC(NC(C2CC2)C2CC2)=N1 0.398 µM
CNc1ncnc2ccc(-c3ccccc3CN(C)C)cc12 10 µM
CN1CCC(=C2c3ccccc3CC(=O)c3sccc32)CC1 7.94 µM and 3.16 µM and 5.01 µM
Clc1ccccc1CNCC1CCC(CNCc2ccccc2Cl)CC1 (stereo not given) 12.6 µM
COc1ccc(CCN2C(=O)C(Oc3ccccc3C)C2c2ccc3c(c2)OCO3)cc1OC (stereo not given) 14.1 µM
O=c1c(O)c(-c2ccc(O)cc2)oc2cc(O)cc(O)c12 10 µM
CO/N=C(\C)CCN1CCCCc2nc(C)c(C)cc21 3.98 µM

activity, negative = inhibition, inactive:
CO[C@H]1COC(=O)CCC[C@H](C)[C@@H](OC)COC(=O)C/C=C\[C@@H]1C -0.797% [at 11.4 µM]
O=C(O)C(=O)/C=C(\O)c1ccc(Br)cc1 -0.0145% [at 11.4 µM]
NCCNC(=S)S -18.7% [at 11.4 µM]
CC1(C)O[C@H]2C[C@@H]3[C@H]4CCC5=CC(=O)CC[C@@]5(C)[C@]4(F)[C@@H](O)C[C@@]3(C)[C@@]2(C(=O)CCl)O1 -10.6% [at 25.6 µM]
O=C(O)c1cccnc1Nc1cccc(C(F)(F)F)c1 -1.07% [at 25.6 µM]
COc1cc(N=C(N)N=C(N)N)c2ncccc2c1 -2.16% [at 11.4 µM]
NCCSc1nc(-c2ccccc2)c(-c2ccccc2)o1 5.57% [at 11.4 µM]
Cc1[nH]c2ccccc2c1-c1cc(-c2cc(-c3c(C)[nH]c4ccccc34)on2)no1 5.28% [at 11.4 µM]
N#C/C(=C\N1CCNC1=S)C(=O)c1ccc2ccccc2c1 -0.81% [at 11.4 µM]

Reference: PubChem BioAssay AID1851 (National Center for Advancing Translational Sciences (NCATS), 2009)
